# Source: PubChem BioAssay AID463173 (ICCB-Longwood Screening Facility, Harvard Medical School, 2010)
# Hit rate of the full screen: of about 52,000 compounds, about 4,300 (8.3%) were called active. What follows is part of a selection rich in actives, with near analogues and random picks from the rest. A number with no mark means an inactive call. No stated cut-off is given here; in the data, active means survival mostly below about 52% (no sharp cut-off); inactive means mostly above about 56%.
# System: DeltatarO mutant
# Assay: S. aureus survival, RN4220 and DeltatarO strains – OD600, teichoic acid synthesis inhibitors, primary screen (AID 463173)
# Details: S. aureus RN4220 wild type/DeltatarO growth, OD600, 18 h, hits give low values, screened at 18.75 µg/mL (by protocol)
row,SMILES,survival
1,Cc1ccc(NC(=O)CSc2nc(=O)n(Cc3ccncc3)c3c2CCC3)cc1Cl,80%
2,CCOC(=O)CSc1nnc2n(-c3ccccc3)c(=O)c3c4c(sc3n12)CC(C(C)(C)C)CC4 (centres undefined),46% (active)
3,O=C(NC1CCCCC1)c1ccc(Cn2c(SCc3ccccc3)nc3cccnc32)cc1,83%
4,COc1ccc(NCc2nnc3n2CCCCC3)c(OC)c1,100%
5,CCc1ccccc1NC(=O)CN(c1cccc(C)c1C)S(C)(=O)=O,54% (active)
6,CC1CCCCN1C(=O)CSc1nc(C2CC2)nc2ccccc12 (centres undefined),82%
7,COc1ccc(Br)cc1S(=O)(=O)Nc1cc(-c2cn3ccccc3n2)ccc1C,43% (active)
8,O=C(CSc1nc(-c2ccc(F)cc2)[nH]c1-c1ccccc1)Nc1ccccc1,67%
9,CCCCn1c(C2CC(=O)N(c3ccc(OCC)cc3)C2)nc2ccccc21 (centres undefined),63%
10,CCCN(C(=O)Cn1ncc2c([nH]c3ccccc32)c1=O)c1ccc(F)cc1,101%
11,COc1ccc(-c2onc(C)c2C)cc1S(=O)(=O)NC1CCCCC1,72%
12,Cc1ccc(Nc2ccc(N3CCN(C(=O)c4cccc([N+](=O)[O-])c4)CC3)nn2)cc1,85%
13,CC(C)c1nc2ccc(C(=O)NCc3ccc(F)cc3)cc2o1,78%
14,COc1cc(OC)cc(-c2nc3nc(C)c(CCC(=O)Nc4cc(C)cc(C)c4)c(C)n3n2)c1,69%
15,Nc1nn(-c2ccccc2)nc1C(=O)OCc1ccccc1Br,11% (active)
16,COc1ccc(CCNc2nc(-c3ccc(Cl)cc3)cc(C(F)(F)F)n2)cc1OC,8% (active)
17,Cc1cc(C)n(-c2nc3ccccc3nc2N2CCN(c3cccc(C(F)(F)F)c3)CC2)n1,91%
18,CCOC(=O)c1cc2c(=O)n3ccccc3nc2n(Cc2ccco2)c1=NC(=O)c1ccccc1OC,28% (active)
19,CCCNC(=O)N1CCN(S(=O)(=O)c2ccc3c(ccn3C)c2)CC1,83%
20,COC(=O)c1cnc(N2CCN(c3ccc(F)cc3)CC2)c2ccccc12,80%
21,CCOc1ccc(CC(=O)Nc2c(C(=O)c3ccc(C)cc3)oc3ccccc23)cc1OCC,52%
22,COc1ccc(OC)c(NC(=O)CCNS(=O)(=O)c2cccc3nsnc23)c1,49%
23,CCS(=O)(=O)c1cccc(C(=O)N2CCN(c3nc4c(C)ccc(Cl)c4s3)CC2)c1,78%

row,SMILES,survival
1,CCOc1ccc(C2C(=O)N(C3CCCCCC3)CC(=O)N2CCc2ccccc2)cc1OC (centres undefined),88%
2,Cc1cc(-c2nc3ncccc3o2)ccc1NC(=O)c1ccc(Cl)cc1,76%
3,O=C(O)c1ccc(N2CCOCC2)cc1,80%
4,CC(C)NC(=O)CCSc1nc(-c2ccc3c(c2)OCO3)cc(C(F)(F)F)n1,57%
5,Cc1cccc(NC(=O)Cn2nc(N3CCN(c4ccccc4)CC3)ccc2=O)c1C,87%
6,COc1cccc(NC(=O)Nc2ccc3c(c2)N(C)C(=O)c2ccccc2S3)c1,51%
7,Cc1ccc(N2CC(NC(=O)c3ccc(S(=O)(=O)N4CCCC4)cc3)CC2=O)cc1C (centres undefined),83%
8,COC(=O)c1cc2sc(C)cc2n1Cc1cccc(OC)c1,1% (active)
9,O=C(CSCn1nnc2c(=O)[nH]c(Cc3ccc(F)cc3)nc21)Nc1cccc(C(F)(F)F)c1,64%
10,CC(=O)Nc1c(C(=O)O)oc2ccc(Cl)cc12,58% (active)
11,CCc1ccccc1N1CC(c2nc3ccccc3n2CC(C)C)CC1=O (centres undefined),78%
12,Cc1ccc(OCCn2c(COc3ccc(Cl)cc3)nc3ccccc32)cc1,65%
13,CCc1c(CN2CCN(c3ccccc3F)CC2)csc1C,32% (active)
14,CS(=O)(=O)c1ncc(N(Cc2ccccc2)Cc2ccco2)c(C(=O)Nc2cccc(C(F)(F)F)c2)n1,52%
15,Cc1n[nH]c(C)c1S(=O)(=O)N(CC(=O)NC(C)c1ccccc1)c1ccc(C(C)C)cc1 (centres undefined),54% (active)
16,Cc1cccc(N(C)c2nc3ccccc3c3nnc(C)n23)c1,118%
17,CCCCC1CCC(C(=O)N2CC(=O)Nc3ccc(C)cc3C2c2ccc(F)cc2)CC1 (centres undefined),126%
18,Cc1cc(N2CCN(c3cccc(C(F)(F)F)c3)CC2)n2nc(-c3ccccc3C)nc2n1,2% (active)
19,COc1ccc(CCNC(=O)CCCn2c(=O)c3cccn3c3ccc(F)cc32)cc1OC,43% (active)
20,CSc1ncc(C(=O)NCc2cccc(C)c2)c(-c2ccccc2)n1,55%
21,Cc1ccc(C)c(NC(=O)CSc2nc(=O)n(CCN(C)C)c3c2CCC3)c1,79%
22,COc1cccc(C(=O)NC(=O)Nc2ccc(-n3nc(C(F)(F)F)cc3C(F)(F)F)cc2)c1,81%
23,CCN1CCSc2ccc(C(=O)NCc3cccc(Br)c3)cc21,46% (active)

row,SMILES,survival
1,CCc1ccc(CNC(=O)C2CCN(C(=O)c3ccc(-n4c(C)cc5ccccc54)s3)CC2)cc1,70%
2,CC(C)(C)Nc1nc(OCC#N)nc(N2CCOCC2)n1,113%
3,COc1cc(-c2nc3sccn3c2Nc2cccc(C)c2)ccc1O,54%
4,CCOC(=O)c1c(C)[nH]c(CCC(=O)NCc2cc(Br)ccc2OC)c1C,115%
5,CC(C)NC(=O)C1CCN(Cc2ccccc2Cl)CC1,92%
6,CS(=O)(=O)c1ncc(Cl)c(C(=O)Nc2c(C(=O)Nc3ccccc3)oc3ccccc23)n1,55%
7,CCOc1ccc2nc(SCC(=O)N(C)C3CCCCC3)c(C#N)cc2c1,89%
8,CCc1nnc2c3ccccc3nc(Nc3ccc(F)c(Cl)c3)n12,62%
9,Cc1ccccc1-c1nc2scc(CCNC(=O)C(=O)Nc3ccc(F)cc3F)n2n1,-2% (active)
10,COc1ccc(N2CCN(Cc3nc4c(c(=O)[nH]c(=O)n4C)n3Cc3ccc(C)cc3)CC2)cc1,113%
11,CC1Cc2ccccc2N1S(=O)(=O)c1nnc(NC(=O)c2ccccc2Br)s1 (centres undefined),23% (active)
12,CCN(Cc1ccccc1)c1ncnc2c1cnn2-c1ccc(F)cc1,79%
13,Cc1cccc2sc(N3CCN(C(=O)CS(=O)(=O)c4ccc(F)cc4)CC3)nc12,102%
14,COc1cccc(NC(=O)Cn2c(=O)n(Cc3ccccc3)c(=O)c3ccccc32)c1,125%
15,CCc1ccccc1NC(=O)C1(C)Cc2ccccc2C(=O)O1 (centres undefined),97%
16,COc1cc(C(CC(=O)Nc2cccc(C(C)=O)c2)N2Cc3ccccc3C2=O)cc(OC)c1OC (centres undefined),67%
17,CC(=O)Nc1cccc(NC(=O)CSc2ccc(-c3sc(-c4ccccc4)nc3C)nn2)c1,-14% (active)
18,O=S(=O)(Nc1nc2n(n1)C(c1ccccc1)C=C(c1ccc(Cl)cc1)N2)c1ccccc1 (centres undefined),47% (active)
19,Cc1ccc(-c2nnc(Nc3cccc(O)c3)c3ccccc23)cc1S(=O)(=O)NCC1CCCO1 (centres undefined),74%
20,CCOc1ccc(CCNC(=O)c2csc3c2CCCCC3)cc1,73%
21,CCOC(=O)c1c(NC(=O)COc2cccc(C(F)(F)F)c2)sc2c1CCC(C)C2 (centres undefined),68%
22,CCc1cccc(C)c1NC(=O)Cn1ccn(-c2ccc(F)cc2)c(=O)c1=O,52%
23,Cc1ccc(C2c3c(-c4ccccc4O)n[nH]c3C(=O)N2CCc2ccccc2)cc1 (centres undefined),32% (active)

row,SMILES,survival
1,O=C(c1ccc2c(c1)N(Cc1ccc(Cl)cc1)C(=O)c1ccccc1S2(=O)=O)N1CCOCC1,96%
2,Cc1cc(C)c2sc(N(Cc3cccnc3)C(=O)CCOc3ccccc3)nc2c1,115%
3,CC(=O)N1c2ccc(S(=O)(=O)NCC3CCC(C(=O)Nc4ccccc4C)CC3)cc2CC1C (centres undefined),104%
4,CCCCN1CCc2nc(Nc3ccc(OC)cc3OC)ncc2C1,77%
5,Cc1cc(SCC(=O)NCc2ccc(Cl)cc2)nc(=O)[nH]1,86%
6,CC(=O)NC1CCN(C(=O)Nc2ccccc2)CC1,91%
7,COc1ccc(C2CC(=O)N(CC(=O)Nc3cc(C)ccc3C)c3ccccc3S2)cc1 (centres undefined),79%
8,Cc1ccc(-c2nn(CC(=O)NC3CCCC3)c3c2cnc2ccc(F)cc23)cc1C,93%
9,COc1cc(NC(=O)CSc2ccc(-c3sc(-c4ccccc4)nc3C)nn2)cc(OC)c1,19% (active)
10,Cc1ccc(C(=O)N(Cc2sccc2C)C2CCS(=O)(=O)C2)cc1 (centres undefined),76%
11,CCOc1ccccc1N(CC)C(=O)Cn1ncc2c1-c1ccccc1OC2,62%
12,CCOc1ccc(C(c2c(O)cc(C)n(Cc3ccco3)c2=O)N2CCN(c3ccccc3)CC2)cc1 (centres undefined),75%
13,Cc1cccc(OCC(=O)Nc2nc3c(s2)CC(C(C)(C)C)CC3)c1C (centres undefined),105%
14,COc1ccccc1C(=O)OCc1cc(=O)n2nc(C3CCCCC3)sc2n1,97%
15,CCCc1nn2c(=O)cc(COC(=O)c3ccccc3NC(=O)c3ccc(OCC)cc3)nc2s1,49%
16,Cc1cc(C)cc(NC(=O)CSc2nc(-c3ccccc3)nn2C(=O)c2ccco2)c1,110%
17,CCn1cc(C(=O)OCC(=O)Nc2cccc(C(C)=O)c2)c(=O)c2ccc(C)nc21,84%
18,Cc1ccc(-c2nc(C(=O)Nc3cccc(C#N)c3)c3n2CCCCC3)cc1,88%
19,Cc1ccc(OCC(=O)Nc2ccc3nc(SCC(=O)Nc4ccc(C)cc4C)sc3c2)cc1,73%
20,CCc1ccc(NC(=O)N2CCN(C(=O)c3nsc4ccccc34)CC2)cc1,87%
